The values below come from PubChem BioAssay (NCATS).

A short description of experiment [1]: qHTS assay for measurement of the activity of small molecule inhibitors on Zika virus induced Caspase-3 activity in human astrocytoma cells (AID 1224859). The essentials: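 SNB-19 astrocytoma cells, 250/well, pretreated 1 h with compounds, then Zika virus at 2 FFU/cell for 6 h at 37 C; Caspase-Glo 3/7 luminescence after 30 min; percent inhibition normalised to uninfected and infected controls.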
Background: Quantitative high-throughput screening tests each substance at several concentrations.

Experiment [2] in a line: qHTS assay to identify small molecule inhibitors of chordoma cells - UCH-2 (AID 1259356). Further: series mostly up to about 46 µM.
Experiment [3] can be described thus: P-glycoprotein substrates identified in KB-8-5-11 adenocarcinoma cell line, qHTS therapeutic library screen (AID 1346987). Further: nearly all actives have a fitted effect of over 65% in size. Further: potency means the concentration at half of the fitted maximal effect. The essentials: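 Human cervical adenocarcinoma KB-8-5-11 cells, selected in colchicine to over-express P-gp and assayed without it, were exposed for 72 h to titrated compounds. An ATP-based luminescent viability signal gave AC50.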
The target in experiment [4] is Atrial natriuretic peptide receptor 1 (Homo sapiens) (UniProt P16066). The experiment is described as follows: Natriuretic polypeptide receptor (hNpr1) antagonism - Pilot screen (AID 1347049; calls by dose curve;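 further: HEK293 cells with hNpr1 and GloSensor cGMP luciferase stimulated by 0.1 nM hNppA; agonist-evoked cGMP luminescence read 20 min after hNppA addition; series mostly up to about 58 µM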). A digest of the protocol: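 Cells expressing receptor plus cGMP biosensor are seeded and incubated overnight at 37C, then loaded with GloSensor reagent (2% final) at room temperature for 2 h. Library compounds go on for 30 min. A pre-read precedes agonist (hNppA, 0.1 nM final) and a 20-min readout.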
Chain of Atrial natriuretic peptide receptor 1 (Homo sapiens) (P16066 whole entry, looked up): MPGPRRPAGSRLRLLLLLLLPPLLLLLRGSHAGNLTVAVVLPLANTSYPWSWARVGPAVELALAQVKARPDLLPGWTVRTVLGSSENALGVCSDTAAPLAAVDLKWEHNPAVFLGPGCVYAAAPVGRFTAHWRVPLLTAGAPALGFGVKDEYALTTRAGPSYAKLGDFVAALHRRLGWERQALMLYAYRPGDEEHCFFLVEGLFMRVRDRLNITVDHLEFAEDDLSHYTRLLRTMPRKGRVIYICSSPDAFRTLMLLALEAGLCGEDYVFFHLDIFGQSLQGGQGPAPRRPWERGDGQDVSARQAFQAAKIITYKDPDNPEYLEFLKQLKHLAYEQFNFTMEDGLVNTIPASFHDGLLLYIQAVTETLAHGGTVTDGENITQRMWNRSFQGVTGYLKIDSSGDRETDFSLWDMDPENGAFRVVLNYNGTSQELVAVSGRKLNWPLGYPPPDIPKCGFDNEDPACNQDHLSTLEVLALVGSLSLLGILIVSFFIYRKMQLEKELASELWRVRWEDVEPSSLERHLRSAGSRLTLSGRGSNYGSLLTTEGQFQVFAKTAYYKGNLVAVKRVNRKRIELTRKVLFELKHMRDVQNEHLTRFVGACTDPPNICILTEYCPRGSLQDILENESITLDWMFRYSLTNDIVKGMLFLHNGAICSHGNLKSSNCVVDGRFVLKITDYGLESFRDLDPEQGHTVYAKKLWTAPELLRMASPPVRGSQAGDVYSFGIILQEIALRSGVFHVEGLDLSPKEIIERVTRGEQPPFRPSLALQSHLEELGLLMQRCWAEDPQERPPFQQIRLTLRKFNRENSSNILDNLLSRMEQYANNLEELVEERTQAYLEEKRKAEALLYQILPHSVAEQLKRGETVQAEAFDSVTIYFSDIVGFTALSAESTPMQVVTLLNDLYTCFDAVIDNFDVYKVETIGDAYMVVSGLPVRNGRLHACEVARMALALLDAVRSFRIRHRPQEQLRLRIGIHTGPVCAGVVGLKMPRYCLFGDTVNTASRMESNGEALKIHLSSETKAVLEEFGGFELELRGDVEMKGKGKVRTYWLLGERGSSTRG

The target of experiment [5] is Atrial natriuretic peptide receptor 2 (Homo sapiens) (UniProt P20594). The experiment is described as follows: Natriuretic polypeptide receptor (hNpr2) antagonism - Pilot subtype selectivity assay (AID 1347050; calls by dose curve). A digest of the protocol: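 Read-out: GloSensor luminescence (CCD imager), baseline vs post-stimulation. HEK293 cells expressing hNpr2; compounds pre-incubated 30-50 min at ambient temperature; hNppC 1 nM final, 20 min.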
Chain of Atrial natriuretic peptide receptor 2 (Homo sapiens) (P20594 whole entry, looked up): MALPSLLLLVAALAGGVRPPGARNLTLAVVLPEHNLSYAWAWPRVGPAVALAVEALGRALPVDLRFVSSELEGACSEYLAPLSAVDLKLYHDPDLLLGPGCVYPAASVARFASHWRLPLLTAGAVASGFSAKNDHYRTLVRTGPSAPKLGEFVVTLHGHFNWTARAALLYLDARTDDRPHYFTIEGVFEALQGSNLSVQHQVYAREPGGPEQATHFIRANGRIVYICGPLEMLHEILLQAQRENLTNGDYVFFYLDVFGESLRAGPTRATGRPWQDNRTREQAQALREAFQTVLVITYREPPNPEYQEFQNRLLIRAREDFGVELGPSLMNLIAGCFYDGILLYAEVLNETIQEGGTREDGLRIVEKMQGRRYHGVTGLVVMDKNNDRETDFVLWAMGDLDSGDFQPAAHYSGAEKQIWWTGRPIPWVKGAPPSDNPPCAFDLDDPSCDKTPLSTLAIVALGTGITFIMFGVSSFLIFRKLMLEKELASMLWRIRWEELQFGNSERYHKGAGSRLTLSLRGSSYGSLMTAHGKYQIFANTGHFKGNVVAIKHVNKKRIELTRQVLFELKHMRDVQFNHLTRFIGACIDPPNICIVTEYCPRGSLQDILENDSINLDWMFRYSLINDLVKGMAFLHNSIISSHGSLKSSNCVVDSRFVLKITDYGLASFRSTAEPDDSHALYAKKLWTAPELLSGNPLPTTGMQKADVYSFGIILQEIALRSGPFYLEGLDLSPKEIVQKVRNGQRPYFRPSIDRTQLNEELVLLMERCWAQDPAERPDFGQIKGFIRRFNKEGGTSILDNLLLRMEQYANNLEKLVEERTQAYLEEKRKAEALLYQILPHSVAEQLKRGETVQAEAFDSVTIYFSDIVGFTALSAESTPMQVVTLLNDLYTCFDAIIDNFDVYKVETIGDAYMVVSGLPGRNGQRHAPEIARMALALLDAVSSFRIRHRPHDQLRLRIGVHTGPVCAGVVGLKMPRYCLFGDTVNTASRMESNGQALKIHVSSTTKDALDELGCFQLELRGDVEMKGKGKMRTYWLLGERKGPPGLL

Experiment [6] is described as follows: NS1 protein of Zika virus - qHTS assay to identify small molecule inhibitors in human HEK 293 cells (AID 1347053). Further: series mostly up to about 46 µM; nearly all actives have a fitted effect of over 55% in size. A digest of the protocol: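 Compound-treated (1 h pre-infection) HEK 293 cells infected with ZIKV MR766, MOI = 0.5; after 24 h at 37 C, NS1 read by TR-FRET; data normalized to uninfected and infected controls.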
Experiment [7] addresses T1, Tyrosine-protein phosphatase non-receptor type substrate 1 (Homo sapiens) + Leukocyte surface antigen CD47 (Homo sapiens) (UniProt P78324+Q08722). In words: CD47-SIRPalpha protein protein interaction - LANCE assay qHTS validation (AID 1347057; active means well fitted curve in the direction sought with a large enough effect in the signal ratio, with a control signal flat, not every such curve was filed as active; the % refers to the signal ratio; further: series mostly up to about 38 µM). The essentials: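 Inhibition of soluble CD47/SIRPalpha ectodomain association by titrated compounds, measured as 665/615 nm time-resolved FRET ratio after sequential 30 min room-temperature incubations.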
(In general: TR-FRET usually uses a lanthanide donor and a delayed reading to cut background.)

Experiment [8] has as its target T1, Tyrosine-protein phosphatase non-receptor type substrate 1 (Homo sapiens) + Leukocyte surface antigen CD47 (Homo sapiens). In words: CD47-SIRPalpha protein protein interaction - HTRF assay qHTS validation (AID 1347058; active means well fitted curve in the direction sought with a large enough effect in the signal ratio, not every such curve was filed as active; the % refers to the signal ratio; further: series mostly up to about 38 µM). The essentials:
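Soluble extracellular domains (6His-CD47, Avi-tag-biotinylated SIRPalpha) in PBS pH 7.4 with 0.05% IGEPAL CA-630. Compounds were preincubated 30 min at RT with CD47 and anti-His-Eu, then SIRPalpha and SAV-XL665 were added. TR-FRET 665/615 ratio.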

Experiment [9] deals with Parathyroid hormone/parathyroid hormone-related peptide receptor (Homo sapiens) (UniProt Q03431). In words: qHTS for PTHR1 Agonists: Optimization Screen against the NCGC LOPAC library (AID 1347079).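 Further: GloSensor cAMP luminescence in HEK-293 GP2 cells expressing human PTHR1 with IBMX.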 The essentials:
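Signal increase flags agonism. GP2 cells, derived from HEK-293, express human PTHR1 and a GloSensor cAMP construct.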

The nature of experiment [10]: qHTS of pediatric cancer cell lines to identify multiple opportunities for drug repurposing: Primary screen for TC32 cells (AID 1347089). Further: nearly all actives have a fitted effect of over 60% in size. A digest of the protocol:
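In the primary qHTS, MIPE compounds were tested at 11 concentrations (0.78 nM to 46 µM) and NPC compounds at 8 (0.59 nM to 46 µM) on TC32 cells for 48 h. CellTiter-Glo luminescence gave viability.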

The nature of experiment [11]: qHTS of pediatric cancer cell lines to identify multiple opportunities for drug repurposing: Primary screen for SJ-GBM2 cells (AID 1347091). The essentials: (§1)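 Eight- or eleven-point concentration series, 48 h treatment at 37 degrees C in growth media; readout CellTiter-Glo luminescence. Potency and efficacy were taken from the concentration-response curves.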
Experiment [12] is described as follows: qHTS of pediatric cancer cell lines to identify multiple opportunities for drug repurposing: Primary screen for A673 cells (AID 1347092). Further: nearly all actives have a fitted effect of over 45% in size. A digest of the protocol:
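48 h compound exposure, A673, 500-1,000 cells/well, 37 degrees C/5% CO2. MIPE: 11-point, 0.78 nM-46 µM; NPC: 8-point, 0.59 nM-46 µM (final). Readout CellTiter-Glo luminescence after 15 min RT.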

Experiment [13] in a line: Natriuretic polypeptide receptor (hNpr1) antagonism - Pilot counterscreen GloSensor control cell line (AID 1347045; calls by dose curve; further: series mostly up to about 38 µM). A digest of the protocol:
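The SNP-driven cGMP luminescence signal (50 uM, 20 min, room temperature) was measured in GloSensor HEK293 control cells. Compounds were tested as a LOPAC titration series and preincubated for 30-50 min.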
For orientation: Counterscreens check selectivity or assay interference.

The nature of experiment [14]: qHTS assay to identify small molecule inhibitors of chordoma cells - UCH-1 (AID 1259355). Further: nearly all actives have a fitted effect of over 55% in size. The essentials:
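A 48hr growth-inhibition format: each drug tested at 15 concentrations together with added auranofin, camptothecin, doxorubicin, rubitecan and topotecan, with cell viability quantified as CellTiter-Glo luminescence.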

The target of experiment [15] is T1, Tyrosine-protein phosphatase non-receptor type substrate 1 (Homo sapiens) + Leukocyte surface antigen CD47 (Homo sapiens). In words: CD47-SIRPalpha protein protein interaction - Alpha assay qHTS validation (AID 1347059).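 Further: bead proximity luminescence from CD47 binding SIRPalpha after compound preincubation with SIRPalpha.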 The essentials: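 In PBS (pH 7.4) with 0.05% IGEPAL CA-630, compound is preincubated with biotin-Avi-SIRPalpha ectodomain before His-CD47 ectodomain and affinity beads are added. Light-protected room-temperature incubations; AlphaScreen readout.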

Experiment [16] is described as follows: qHTS of pediatric cancer cell lines to identify multiple opportunities for drug repurposing: Primary screen for DAOY cells (AID 1347090). Further: series mostly up to about 46 µM; nearly all actives have a fitted effect of over 55% in size. The essentials: as §1

A number with no mark means an inactive call. Inconclusive results are not listed. Active and inactive are the calls of the source. Unless noted, the call rests on the fitted dose curve; in most records, active means well fitted curve in the direction sought with a large enough effect; inconclusive means small, poorly fitted or top-dose-only effect, or another doubt; inactive means no such curve, though single readings can be large; an effect the other way counts as inactive or inconclusive.

T1 sequence (P78324 whole entry, looked up, the tested form may be a part): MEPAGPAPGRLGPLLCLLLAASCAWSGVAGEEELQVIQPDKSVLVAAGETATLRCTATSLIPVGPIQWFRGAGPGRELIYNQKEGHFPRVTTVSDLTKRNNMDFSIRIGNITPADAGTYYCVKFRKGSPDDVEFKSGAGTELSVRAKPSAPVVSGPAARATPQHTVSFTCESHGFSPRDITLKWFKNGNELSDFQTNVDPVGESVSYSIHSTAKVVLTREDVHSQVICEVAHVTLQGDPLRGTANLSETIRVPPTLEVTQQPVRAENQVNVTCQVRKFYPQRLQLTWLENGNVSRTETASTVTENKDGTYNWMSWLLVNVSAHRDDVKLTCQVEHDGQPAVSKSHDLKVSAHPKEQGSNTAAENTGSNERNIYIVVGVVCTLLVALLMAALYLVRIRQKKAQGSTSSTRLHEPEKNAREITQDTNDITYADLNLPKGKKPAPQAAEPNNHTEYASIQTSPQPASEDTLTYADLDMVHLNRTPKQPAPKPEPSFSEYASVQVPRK
T1 sequence (Q08722 whole entry, looked up, the tested form may be a part): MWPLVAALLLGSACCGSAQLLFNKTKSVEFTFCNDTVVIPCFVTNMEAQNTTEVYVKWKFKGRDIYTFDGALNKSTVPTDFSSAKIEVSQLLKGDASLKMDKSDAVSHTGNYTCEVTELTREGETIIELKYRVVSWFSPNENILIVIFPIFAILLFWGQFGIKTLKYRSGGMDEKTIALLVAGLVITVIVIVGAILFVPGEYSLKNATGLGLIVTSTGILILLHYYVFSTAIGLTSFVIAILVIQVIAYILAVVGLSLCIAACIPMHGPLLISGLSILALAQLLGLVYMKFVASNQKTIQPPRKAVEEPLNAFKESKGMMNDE
Chain of Parathyroid hormone/parathyroid hormone-related peptide receptor (Homo sapiens) (Q03431 whole entry, looked up): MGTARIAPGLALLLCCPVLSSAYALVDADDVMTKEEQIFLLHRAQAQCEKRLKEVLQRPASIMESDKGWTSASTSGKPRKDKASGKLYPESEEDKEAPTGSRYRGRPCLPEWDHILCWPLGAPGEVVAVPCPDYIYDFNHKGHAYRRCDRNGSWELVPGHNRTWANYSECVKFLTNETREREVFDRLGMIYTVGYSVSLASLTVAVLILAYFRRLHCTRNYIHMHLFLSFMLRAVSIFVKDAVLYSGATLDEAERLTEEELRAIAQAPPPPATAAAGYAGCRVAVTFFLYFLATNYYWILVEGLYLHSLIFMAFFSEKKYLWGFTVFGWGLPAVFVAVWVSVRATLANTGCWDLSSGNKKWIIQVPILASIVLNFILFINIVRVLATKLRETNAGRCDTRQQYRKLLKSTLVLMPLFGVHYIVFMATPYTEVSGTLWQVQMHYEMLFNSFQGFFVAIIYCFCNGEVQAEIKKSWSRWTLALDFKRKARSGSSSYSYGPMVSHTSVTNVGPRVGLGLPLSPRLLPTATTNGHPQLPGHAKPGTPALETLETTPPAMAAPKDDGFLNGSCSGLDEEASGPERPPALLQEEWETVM

With `CCc1c(C)[nH]c2c1C(=O)C(CN1CCOCC1)CC2` (centres undefined), the outcome in [1], in experiment [6], in [7], in experiment [8] and in experiment [9] was inactive. In addition, the Potency result in [2], in [3], in experiment [4], in [5], in experiment [10] and in [11] was “inactive” throughout. For the same compound, in [12], the Potency result was “inactive”.

For the compound `CCN(Cc1ccncc1)C(=O)C(CO)c1ccccc1` (centres undefined), the outcome in experiment [1], in experiment [6], in experiment [7] and in experiment [9] was inactive. Also, the Potency result in [2], in experiment [3], in [13], in experiment [4], in experiment [5] and in experiment [10] was “inactive” in each case. For the same compound, the Potency result in experiment [11] and in experiment [12] was “inactive” each time.

In the case of `C=CCc1ccccc1OCC(O)CNC(C)C` (centres undefined), the Potency result in [14], in experiment [2], in experiment [3], in experiment [13], in experiment [4] and in experiment [5] was “inactive” in each case. The Potency entry in [15], in experiment [10], in experiment [16], in [11] and in [12] was “inactive” throughout. Also, the result in experiment [6], in experiment [7], in experiment [8] and in experiment [9] was inactive.

`CCCCNc1c(C(=O)OCC)c(C)nc2c1cnn2CC`: the result in experiment [1], in [6], in experiment [7] and in experiment [9] was inactive. In addition, the Potency entry in experiment [2], in experiment [4], in experiment [5], in experiment [10] and in [11] was “inactive” throughout.

For `CC(C)NCC(O)c1cc(O)cc(O)c1` (centres undefined), the compound was classed as inactive in [1], in experiment [6], in experiment [7] and in experiment [9]. Also, the Potency entry in experiment [2], in experiment [13], in [4], in experiment [5], in experiment [15] and in experiment [10] was “inactive” each time. Further, the Potency entry in [16], in [11] and in experiment [12] was “inactive” in each case.

As to `Cc1ccc(=O)n(-c2ccccc2)c1`, the Potency result in [14], in [2], in experiment [3], in experiment [13], in experiment [4] and in [5] was “inactive” each time. Further, the Potency result in [10], in experiment [11] and in experiment [12] was “inactive” each time. For the same compound, the compound was classed as inactive in experiment [6], in [7], in experiment [8] and in experiment [9].

Turning to `NC1=NCC2c3ccccc3Cc3ccccc3N12` (centres undefined), the call in experiment [1], in experiment [6], in experiment [7], in [8] and in experiment [9] was inactive. Also, the Potency result in experiment [2], in experiment [3], in experiment [13], in experiment [4], in [5] and in experiment [15] was “inactive” each time. The Potency entry in [10], in [11] and in experiment [12] was “inactive” each time.

With `CC(=O)Nc1nnc(S(N)(=O)=O)s1`, the call in experiment [1], in [6], in [7] and in [9] was inactive. In addition, the Potency entry in experiment [2], in experiment [3], in [4], in experiment [5], in experiment [10] and in experiment [11] was “inactive” throughout. For the same compound, the Potency entry in experiment [12] was “inactive”.

With `CN1C(=O)CC[C@H]1c1cccnc1`, the compound was called inactive in experiment [1], in [6], in experiment [7], in experiment [8] and in experiment [9]. Also, the Potency result in experiment [2], in experiment [3], in experiment [13], in [4], in [5] and in [15] was “inactive” each time. Besides, the Potency entry in experiment [10], in experiment [11] and in experiment [12] was “inactive” throughout.

With `CCOC(=O)c1cnc2c(cnn2CC)c1NN=C(C)C`, the outcome in experiment [1], in experiment [6], in [7], in experiment [8] and in [9] was inactive. Also, the Potency entry in experiment [2], in [13], in [4], in experiment [5], in [10] and in [11] was “inactive” each time. Also, the Potency result in experiment [12] is “inactive”.

Take `CC(=O)Oc1cc(C(C)C)c(OCCN(C)C)cc1C`: the compound was classed as inactive in experiment [1], in experiment [6] and in experiment [9]. The Potency result in experiment [2], in experiment [3], in experiment [4], in experiment [5], in experiment [10] and in experiment [16] was “inactive” each time. Moreover, the Potency result in experiment [11] and in experiment [12] was “inactive” each time.

Take `O=C1CC2(CCCC2)CC(=O)N1CCCCN1CCN(c2ncccn2)CC1`: the Potency entry in [14], in experiment [2], in [13], in experiment [4], in [5] and in experiment [10] was “inactive” in each case. Moreover, the Potency result in experiment [16], in experiment [11] and in experiment [12] was “inactive” throughout. Further, the Potency in experiment [3] is 9.2 µM (active). The outcome in [6], in experiment [7] and in experiment [9] was inactive.
